According to the supplement of paper PMC13380429:

How the values were obtained:
[1] = test system: Vero E6 infected with SARS-CoV-2; assay: morphology score (similarity to uninfected cells); higher = more like uninfected cells; details: 24 h
[2] = test system: Vero E6 infected with SARS-CoV-2; assay: SARS-CoV-2 infection rate relative to infected DMSO; higher = more infection, active = 60 or less; details: 24 h

Which morphology score [1] does the source give for OB1OCc2cc(Cl)ccc21 (10 µM) here?
The morphology score was -0.0961.

What about the SARS-CoV-2 infection rate [2] of the same compound?
The SARS-CoV-2 infection rate was 106% (inactive).

Which results are given for C[C@@H]1C[C@H]2[C@@H]3CCC4=CC(=O)C=C[C@]4(C)[C@@]3(F)[C@@H](O)C[C@]2(C)[C@H]1C(=O)CO [desoximetasone] (10 µM)?
morphology score [1]: 0.067; SARS-CoV-2 infection rate [2]: 91% (inactive)

Which results are given for O=S(=O)(/N=C/c1c(O)ccc2ccccc12)c1cccs1 (10 µM)?
morphology score [1]: 0.103; SARS-CoV-2 infection rate [2]: 98.5% (inactive)

CN1CCN(C2CCN(C(=O)Nc3cc(Oc4ccc(NC(=O)C5(C(=O)Nc6ccc(F)cc6)CC5)c(F)c4)ccn3)CC2)CC1 [golvatinib] (0.833333 µM) was tested. Which morphology score [1] did it give?
Its morphology score is 0.0621.

What about the SARS-CoV-2 infection rate [2] of the same compound?
The SARS-CoV-2 infection rate was 104% (inactive).

O=C(NNc1ccccc1)c1ccncc1 [plurisin-1] (10 µM) was tested. Which morphology score [1] did it give?
Its morphology score is -0.14.

And the SARS-CoV-2 infection rate [2]?
The SARS-CoV-2 infection rate was 108% (inactive).

Clc1cccc(Cl)c1NC1=NCCN1 [clonidine] (10 µM) was tested. Which morphology score [1] did it give?
The morphology score was 0.0616.

And the SARS-CoV-2 infection rate [2]?
The SARS-CoV-2 infection rate was 100% (inactive).

How did the morphology score [1] turn out when COCc1nnc(N2CC(Oc3ccc(F)cc3Cl)C2)n1-c1ccc(OC)nc1 (10 µM) was run?
The morphology score was -0.109.

And the SARS-CoV-2 infection rate [2]?
The SARS-CoV-2 infection rate was 106% (inactive).

Which morphology score [1] does the source give for CC(=O)c1cc2c(o1)C(=O)c1ccccc1C2=O [napabucasin] (0.833333 µM) here?
Its morphology score is 0.309.

And the SARS-CoV-2 infection rate [2]?
The SARS-CoV-2 infection rate was 89% (inactive).

Which results are given for COc1cccc(/C=N/N=C/c2cccc(OC)c2)c1 (10 µM)?
morphology score [1]: 0.132; SARS-CoV-2 infection rate [2]: 92% (inactive)

How did the morphology score [1] turn out when Nc1ccc(C(=O)NCC(=O)O)cc1 [4-aminohippuric-acid] (10 µM) was run?
The morphology score was -0.0582.

And the SARS-CoV-2 infection rate [2]?
The SARS-CoV-2 infection rate was 108% (inactive).

How did the morphology score [1] turn out when c1cc(CN2CCCCC2)cc(OCCCNc2nc3ccccc3s2)c1 [zolantidine] (10 µM) was run?
Its morphology score is 0.67.

And the SARS-CoV-2 infection rate [2]?
The SARS-CoV-2 infection rate was 44% (active).

For CN1C(=O)N(c2cc(Cl)cc(Cl)c2)C(=O)[C@]12CN(Cc1cc(C(=O)O)cs1)C[C@H]2c1ccc(C#N)cc1 (10 µM), which morphology score [1] is on record?
Its morphology score is 0.281.

And the SARS-CoV-2 infection rate [2]?
Its SARS-CoV-2 infection rate is 92.5% (inactive).
